Measured values: PubChem BioAssay (NCI)
About 83,000 compounds went through this panel and 20% of them were active in at least one assay; those are over-represented in the sample as a whole.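 Negative percent growth values reflect cell death: -40 means 40% of the cells present at the start died, and -100 means all died.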 Calls of active or inactive are those of the source. Rule for the calls: active = growth percent below 10; inactive = the rest.

Key:
Assay in all cases: NCI-60 one-dose screen, 48 h (100 = growth as untreated, 0 = no growth, -100 = all killed)
Conditions in all cases: 10 µM unless noted
NCI-H23 lung = system: NCI-H23 lung
NCI-H226 lung = system: NCI-H226 lung
HOP-62 NSCLC = system: HOP-62 NSCLC
NCI-H460 lung = system: NCI-H460 lung
HOP-92 NSCLC = system: HOP-92 NSCLC
NCI-H522 lung = system: NCI-H522 lung
A549/ATCC NSCLC = system: A549/ATCC NSCLC
786-0 renal = system: 786-0 renal
COLO 205 colon = system: COLO 205 colon
DU-145 prostate = system: DU-145 prostate
MALME-3M melanoma = system: MALME-3M melanoma
MDA-MB-231 breast = system: MDA-MB-231 breast
RXF 393 renal = system: RXF 393 renal
SF-268 CNS = system: SF-268 CNS
SF-295 CNS = system: SF-295 CNS
SF-539 CNS = system: SF-539 CNS
UACC-257 melanoma = system: UACC-257 melanoma
M14 melanoma = system: M14 melanoma
K-562 leukemia = system: K-562 leukemia

Measured: growth

COc1ccc(SC2c3ccc(C)cc3Oc3nc(N)c(C#N)c(N)c32)cc1 (centres undefined)
inactive: A549/ATCC NSCLC 19.9% | SF-295 CNS 44.8%
active: NCI-H23 lung -43.8% | NCI-H226 lung -63.9% | HOP-62 NSCLC -10.6% | NCI-H460 lung -49.6% | HOP-92 NSCLC -56.7% | NCI-H522 lung -90.3% | 786-0 renal -95.4% | COLO 205 colon -66.5% | DU-145 prostate -88.3% | MALME-3M melanoma -87.6% | MDA-MB-231 breast -86.5% | RXF 393 renal -69.2% | SF-268 CNS 2.01% | SF-539 CNS -75.4% | UACC-257 melanoma -74.8% | M14 melanoma -76.5%

COc1ccc(-c2nc3ccc(-c4nc5ccc(N6CCN(C)CC6)cc5[nH]4)cc3[nH]2)cc1OC
active: MALME-3M melanoma 0.551%
inactive: NCI-H23 lung 62.7% | NCI-H226 lung 54.6% | HOP-62 NSCLC 76.9% | NCI-H460 lung 103% | HOP-92 NSCLC 89.8% | NCI-H522 lung 13.7% | A549/ATCC NSCLC 96.1% | 786-0 renal 79.1% | COLO 205 colon 25.5% | DU-145 prostate 77.6% | K-562 leukemia 40.5% | MDA-MB-231 breast 82.9% | RXF 393 renal 96.6% | SF-268 CNS 50.6% | SF-295 CNS 66.6% | SF-539 CNS 70.5% | UACC-257 melanoma 25.2% | M14 melanoma 18.3%

Cc1ccc(NC(=O)/C=C/c2ccccc2)c(C(N)=O)c1
inactive: NCI-H23 lung 58.6% | NCI-H226 lung 68.2% | HOP-62 NSCLC 88.2% | NCI-H460 lung 10.5% | HOP-92 NSCLC 62.9% | A549/ATCC NSCLC 25.7% | 786-0 renal 60.7% | K-562 leukemia 13.1% | MALME-3M melanoma 96.6% | MDA-MB-231 breast 52.5% | SF-268 CNS 43.3% | SF-295 CNS 15.2% | UACC-257 melanoma 63.2% | M14 melanoma 27%
active: NCI-H522 lung -8.74% | COLO 205 colon -21.2% | DU-145 prostate -8.15% | RXF 393 renal -9.67% | SF-539 CNS 0.356%

COC(=O)c1ccc(NC(=O)c2ccc(-c3cccc([N+](=O)[O-])c3)o2)cc1
inactive: NCI-H23 lung 87.3% | NCI-H226 lung 73.9% | HOP-62 NSCLC 107% | NCI-H460 lung 101% | HOP-92 NSCLC 94.6% | NCI-H522 lung 94.2% | A549/ATCC NSCLC 108% | 786-0 renal 103% | COLO 205 colon 108% | DU-145 prostate 110% | K-562 leukemia 105% | MALME-3M melanoma 90.3% | MDA-MB-231 breast 90.3% | RXF 393 renal 92.7% | SF-268 CNS 97.6% | SF-295 CNS 94.9% | SF-539 CNS 90.5% | UACC-257 melanoma 102% | M14 melanoma 101%

COc1ccc(C2CC(c3ccc(Cl)cc3)=NN2/C=C2\SC(=S)N(NC(=O)Cc3ccccc3Nc3c(Cl)cccc3Cl)C2=O)cc1 (centres undefined)
inactive: NCI-H23 lung 80.1% | NCI-H226 lung 68.8% | HOP-62 NSCLC 79.1% | NCI-H460 lung 81.8% | NCI-H522 lung 65.7% | A549/ATCC NSCLC 57.8% | COLO 205 colon 30% | DU-145 prostate 72.5% | MALME-3M melanoma 60.5% | MDA-MB-231 breast 42.1% | RXF 393 renal 66.2% | SF-268 CNS 62.9% | SF-295 CNS 88% | SF-539 CNS 71.1% | UACC-257 melanoma 88.5% | M14 melanoma 65.9%
active: HOP-92 NSCLC -2.84% | 786-0 renal -55.2% | K-562 leukemia 1.36%

C=C1C(=O)O[C@H]2[C@H]1CC/C(COC(=O)c1cc3cc(OC)ccc3[nH]1)=C\CC[C@@]1(C)O[C@@H]21
active: NCI-H23 lung -72.6% | NCI-H226 lung -68.3% | HOP-62 NSCLC -68.9% | NCI-H460 lung -37% | HOP-92 NSCLC -62.7% | NCI-H522 lung -91.4% | A549/ATCC NSCLC -73.9% | 786-0 renal -87.6% | COLO 205 colon -71.3% | DU-145 prostate -94.4% | K-562 leukemia 0.302% | MALME-3M melanoma -85.3% | MDA-MB-231 breast -71.6% | RXF 393 renal -95.1% | SF-268 CNS -82.8% | SF-539 CNS -93.4% | UACC-257 melanoma -89.6% | M14 melanoma -52.9%
inactive: SF-295 CNS 47.5%

CC1=C[C@H]2c3c(c(O)c(O)c4oc5ccccc5c(=O)c34)[C@H](c3cc(O)c(O)c4oc5ccccc5c(=O)c34)[C@H]2C(C)(C)C1
inactive: COLO 205 colon 10.7% | DU-145 prostate 14.9% | MDA-MB-231 breast 12.1%
active: NCI-H23 lung -4.58% | NCI-H226 lung -14.4% | HOP-62 NSCLC -9.58% | NCI-H460 lung -37.6% | HOP-92 NSCLC -5.31% | NCI-H522 lung -18.3% | A549/ATCC NSCLC -11.8% | 786-0 renal -76.6% | K-562 leukemia 3.25% | MALME-3M melanoma -1.47% | RXF 393 renal 7.55% | SF-268 CNS 5.33% | SF-295 CNS -33.4% | SF-539 CNS -5.05% | UACC-257 melanoma 7.1% | M14 melanoma -70.4%

COc1cc2c(cc1-c1c(C)noc1C)ncc1nc(C3CCOCC3)n([C@H](C)COC(F)F)c12
inactive: NCI-H23 lung 60.1% | NCI-H226 lung 55.2% | HOP-62 NSCLC 35.2% | NCI-H460 lung 59.2% | HOP-92 NSCLC 36.9% | NCI-H522 lung 31.2% | A549/ATCC NSCLC 36.2% | 786-0 renal 48% | COLO 205 colon 31.6% | DU-145 prostate 69.2% | K-562 leukemia 30.5% | MALME-3M melanoma 71.7% | MDA-MB-231 breast 46.3% | RXF 393 renal 54.8% | SF-268 CNS 65.5% | SF-295 CNS 49.7% | SF-539 CNS 33.6% | UACC-257 melanoma 31.8% | M14 melanoma 46.2%

Cc1nn(-c2ccc(F)cc2)c2ncnc(Oc3ccc(NC(=O)Nc4ccc(Cl)c(C(F)(F)F)c4)cc3)c12
inactive: NCI-H23 lung 96.7% | NCI-H226 lung 103% | HOP-62 NSCLC 105% | NCI-H460 lung 101% | HOP-92 NSCLC 104% | NCI-H522 lung 99.7% | A549/ATCC NSCLC 96.2% | 786-0 renal 106% | COLO 205 colon 109% | DU-145 prostate 106% | K-562 leukemia 105% | MALME-3M melanoma 100% | MDA-MB-231 breast 103% | RXF 393 renal 107% | SF-268 CNS 93.4% | SF-295 CNS 102% | SF-539 CNS 96.8% | UACC-257 melanoma 99.9% | M14 melanoma 106%

CCC#CC[C@H](O)C/C=C1/C(=O)C=C[C@@H]1C/C=C\CCCC(=O)OC
active: NCI-H23 lung -13.4% | NCI-H226 lung -62.8% | HOP-62 NSCLC -8.26% | NCI-H460 lung -34.6% | NCI-H522 lung -90.1% | 786-0 renal -28.3% | COLO 205 colon -23% | RXF 393 renal -74.1% | SF-295 CNS -25.6% | SF-539 CNS -5.91% | UACC-257 melanoma -6.54% | M14 melanoma 5.13%
inactive: HOP-92 NSCLC 35.8% | A549/ATCC NSCLC 32.6% | DU-145 prostate 23% | MALME-3M melanoma 23.4% | MDA-MB-231 breast 12.7% | SF-268 CNS 23.8%

C=CC(=O)Nc1cccc(-c2nc(SC)nc(NCc3ccccc3)c2C#N)c1
inactive: NCI-H23 lung 61.1% | NCI-H226 lung 46.8% | HOP-62 NSCLC 73.9% | NCI-H460 lung 84% | HOP-92 NSCLC 48.1% | NCI-H522 lung 31.2% | A549/ATCC NSCLC 53.4% | 786-0 renal 66% | COLO 205 colon 98% | DU-145 prostate 60.8% | K-562 leukemia 60% | MALME-3M melanoma 66.4% | MDA-MB-231 breast 62.4% | RXF 393 renal 21.9% | SF-268 CNS 49% | SF-295 CNS 67.8% | SF-539 CNS 67.7% | UACC-257 melanoma 64.9% | M14 melanoma 71.3%

Cc1nn(-c2cc(=O)[nH]c3ccc(Cl)cc23)c(N)c1C#N
inactive: NCI-H23 lung 93.8% | NCI-H226 lung 81.3% | HOP-62 NSCLC 94.9% | NCI-H460 lung 101% | HOP-92 NSCLC 104% | NCI-H522 lung 93.3% | A549/ATCC NSCLC 108% | 786-0 renal 106% | COLO 205 colon 119% | DU-145 prostate 114% | K-562 leukemia 113% | MALME-3M melanoma 105% | MDA-MB-231 breast 96.9% | RXF 393 renal 113% | SF-268 CNS 102% | SF-295 CNS 100% | SF-539 CNS 99.9% | UACC-257 melanoma 107% | M14 melanoma 110%

CN(CCCCCl)P(=O)(OCc1ccc([N+](=O)[O-])o1)C(F)(F)c1ccc(CC(=O)NC[C@@H](O)/C=C\[C@@H](O)[C@H](CO)Cc2ccccc2)cc1 (some centres undefined)
active: NCI-H522 lung -2.39%
inactive: NCI-H23 lung 92.8% | NCI-H226 lung 95.6% | HOP-62 NSCLC 96.6% | NCI-H460 lung 102% | HOP-92 NSCLC 135% | A549/ATCC NSCLC 85.3% | 786-0 renal 107% | COLO 205 colon 103% | DU-145 prostate 105% | K-562 leukemia 50.2% | MALME-3M melanoma 92.1% | MDA-MB-231 breast 89.3% | RXF 393 renal 100% | SF-268 CNS 98.5% | SF-295 CNS 98.3% | SF-539 CNS 102% | UACC-257 melanoma 92.2% | M14 melanoma 95.3%

Cc1ccc(C2Oc3ccccc3C3CC(c4cccs4)=NN32)cc1 (centres undefined)
inactive: NCI-H23 lung 93.4% | NCI-H226 lung 84.7% | HOP-62 NSCLC 105% | NCI-H460 lung 101% | HOP-92 NSCLC 81.7% | NCI-H522 lung 88.7% | A549/ATCC NSCLC 103% | 786-0 renal 99.8% | COLO 205 colon 104% | DU-145 prostate 97% | K-562 leukemia 101% | MALME-3M melanoma 95.1% | MDA-MB-231 breast 91.3% | RXF 393 renal 101% | SF-268 CNS 91.4% | SF-295 CNS 99% | SF-539 CNS 90.1% | UACC-257 melanoma 98.6% | M14 melanoma 99.3%
